# Assay outcomes as filed in PubChem.
# VP16 counter – VP16 counterscreen qHTS for inhibitors of ROR gamma transcriptional activity; Drosophila S2 Gal4-VP16 UAS-luciferase, luminescence, 20 h; Potency, µM (doses to about 53.6 µM), without a hit: at the highest dose activity, negative = inhibition, usual class: inhibitors; hit rate 3.5% among 310,000; AID 2546, 2010;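 further: Gal4-VP16 expression switched on by copper sulfate through the metallothionein promoter; potency means the concentration at half of the fitted maximal effect; nearly all actives have a fitted effect of over 50% in size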
# Coupling enz – qHTS Assay for Inhibitors of Fructose-1,6-bisphosphate Aldolase from Giardia Lamblia: Coupling assay counterscreen; coupling enzyme system counterscreen, AmpLite Red fluorescence; activity change, negative = inhibition, % at 58.2 µM, hits read low; hit rate 0.67% among 290,000; in the data active means activity change below about -30%
#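 Counterscreen lacking aldolase: glyceraldehyde-3-phosphate coupling-enzyme reagent preincubated 10 min at RT with compound (at 57.5 uM final), then substrate/coupling system with AmpLite Red added; fluorescence read at 525/598 nm after 20 min RT.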
# RORgamma inh – qHTS for inhibitors of ROR gamma transcriptional activity; Potency, µM (doses to about 53.6 µM), inactives show top-dose activity change, negative = inhibition, hits mostly inhibitors; hit rate 5.4% among 310,000; Drosophila S2 Gal4-RORgamma UAS-luciferase reporter, 20 h; further: potency means the concentration at half of the fitted maximal effect; nearly all actives have a fitted effect of over 60% in size
#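 Luciferase reporter read in Schneider cells carrying Gal4-RORγ (mouse) and UAS-Photinus luciferase; cells given compound 1 h before 700 uM copper sulfate induction, then incubated 20 h at ambient temperature.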
# TrxR1 substrate – qHTS Assay for Substrates of Mammalian Selenoprotein Thioredoxin Reductase 1 (TrxR1): qHTS | Thioredoxin reductase 1, cytoplasmic (Rattus norvegicus), O89049 | purified TrxR1 substrate turnover, NADPH consumption readout | Potency, µM (doses to about 114 µM), without a hit: top-dose activity change, negative = substrate turnover | hit rate 0.01% among 390,000 | AID 588456, 2011; further: potency means the concentration at half of the fitted maximal effect; nearly all actives have a fitted effect of over 50% in size
# Target sequence (O89049 whole entry, looked up): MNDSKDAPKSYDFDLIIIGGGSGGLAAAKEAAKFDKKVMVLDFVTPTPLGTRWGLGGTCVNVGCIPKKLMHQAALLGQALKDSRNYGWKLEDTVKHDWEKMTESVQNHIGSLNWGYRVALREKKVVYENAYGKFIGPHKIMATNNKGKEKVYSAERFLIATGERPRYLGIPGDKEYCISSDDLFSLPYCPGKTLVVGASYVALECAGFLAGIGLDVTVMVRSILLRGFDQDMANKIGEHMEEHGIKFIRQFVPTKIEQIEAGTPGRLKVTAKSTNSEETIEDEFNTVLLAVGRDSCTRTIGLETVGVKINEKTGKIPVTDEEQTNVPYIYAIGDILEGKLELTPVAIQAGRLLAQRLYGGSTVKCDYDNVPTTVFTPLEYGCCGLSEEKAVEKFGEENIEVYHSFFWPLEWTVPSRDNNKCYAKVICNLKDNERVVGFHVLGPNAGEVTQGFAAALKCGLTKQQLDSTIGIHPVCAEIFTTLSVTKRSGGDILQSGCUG
#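 Rat TrxR1, dispensed at 90 nM, was prereduced with 400 uM NADPH (final) for 5 min at ~22 deg C, then incubated with compound 15 min before 400 uM selenite. A first-read NADPH fluorescence drop versus no-compound background flagged substrates.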
# TrxR1 inh – qHTS Assay for Inhibitors of Mammalian Selenoprotein Thioredoxin Reductase 1 (TrxR1): qHTS. recombinant rTrxR1, NADPH fluorescence consumption, selenite substrate. Potency, µM (doses to about 114 µM), for the others: at the highest dose activity change, negative = inhibition, hits mostly inhibitors. hit rate 1% among 390,000; further: potency means the concentration at half of the fitted maximal effect; nearly all actives have a fitted effect of over 65% in size
#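 Rat TrxR1 (90 nM in the dispensed reagent) was pre-reduced with 400 uM NADPH for 5 min at room temperature, then incubated with compound for 15 min. After 400 uM selenite was added, NADPH fluorescence (Ex 340/Em 450 nm) was followed for 8 min.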
# GALK inh – qHTS Assay for Inhibitors of Human Galactokinase (GALK) | P51570 | hit rate 0.007% among 270,000 | Potency, µM (titrated, usually from 57.5 µM), inactives show at the top dose activity change, negative = inhibition, usual class: inhibitors | Purified GALK, Kinase-Glo residual ATP luminescence; further: potency means the concentration at half of the fitted maximal effect
#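 Galactose (100 uM) and ATP (35 uM) were turned over by 5 nM GALK for 1 h at RT. Kinase-Glo Plus then converted the remaining ATP into a luminescent signal.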
# The depositor's hits bear a star; ? = inconclusive; . = no result shown; [ ] = another dose, or the depositor's remark. Rows were chosen to be rich in hits. Some 5.9% of all compounds tested hit in one or more screens of this group. Unless noted, the call rests on the fitted dose curve; in most records, active means well fitted curve in the direction sought with a large enough effect; inconclusive means small, poorly fitted or top-dose-only effect, or another doubt; inactive means no such curve, though single readings can be large; an effect the other way counts as inactive or inconclusive. On the % scale 0 is the no-effect control and ±100 the full control effect.
SMILES,VP16 counter,Coupling enz,RORgamma inh,TrxR1 substrate,TrxR1 inh,GALK inh
Cc1noc(C)c1-c1ccc2ncnc(NCc3ccc(F)cc3)c2c1,-12%,-5,9%,.,.,.
Cc1ccc(Nc2cc(C)nc(-n3nc(C)cc3C)n2)cc1,.,.,.,-6%[57.1 µM],-3%[57.1 µM],.
COc1ccc(N=Nc2ccc3ccccc3c2)c(O)c1,?,1,-30%[1.91 µM],-1%,8%,-2%
CCOC(=O)C1=C(C)Nc2nc(=S)[nH]n2C1c1ccc(Cl)cc1 (stereo not given),-13%,1,10µM*,5%[57.1 µM],?,-5%
COc1ccc2c(c1OC)C(=O)N(c1ccccc1)C2=O,-11%,-3,4%,-1%[57.1 µM],6%[57.1 µM],-1%
C=CCn1c(-c2cccc3ccccc23)n[nH]c1=S,10µM*,4,3.5µM*,-4%,-5%,1%
O=C(N/N=C/c1cc([N+](=O)[O-])ccc1O)C12CC3CC(CC(C3)C1)C2,0.71µM*,1,?,1%,20%,-1%
COCC1CCCCN1C(=O)C1CCN(c2nc(-c3ccccc3)nc3c2CCC3)CC1 (stereo not given),5%,.,-26%,-7%,-18%,-3%
COc1cccc(/C=N/NC(=O)c2ccoc2C)c1O,0.5µM*,1,0.063µM*,-3%,-15%,15%
COc1ccccc1-c1nccc(NCc2ccccc2)n1,-15%,-1,22%,.,.,.
CCc1ccc(OCC2c3cc(OC)c(OC)cc3CCN2C(=O)c2ccc(S(=O)(=O)N3CCCC3)cc2)cc1 (stereo not given),.,.,.,1%[57.1 µM],20%[57.1 µM],.
O=C(COC(=O)c1nc(Cl)ccc1Cl)NCc1ccc(Cl)cc1Cl,.,.,.,-6%,-9%,.
CN1CCc2nc3sc(C(=O)Nc4c(F)cccc4F)c(N)c3cc2C1,.,.,.,6%,-8%,.
CCc1ccc(NC(=S)NC(=O)CC(C)C)cc1,1µM*,3,1.1µM*,6%,-21%,1%
COc1cc2c(cc1OC)CN(CCC(=O)c1ccc(Br)cc1)CC2,?,2,11µM*,-3%[57.1 µM],0.28µM*,0%
Cc1cccc2c1ncc1c(=O)n(-c3ccccc3)[nH]c12,-6%,-2,-18%,-14%,-16%,0%
COc1ccc(NC(=O)/C(C#N)=C/c2ccc(-c3ccccc3C(=O)O)o2)cc1,-3%,9,20%,-11%,-1%,-2%
Cc1ccsc1C1C(C#N)=C(N)N(N(C)C)C2=C1C(=O)CCC2 (stereo not given),?,-44*,1%,-14%[57.1 µM],21%[57.1 µM],2%
Cc1cccc(OCC(=O)NCc2nnc3ccc(C(F)(F)F)cn23)c1C,.,.,.,6%,2%,.
CCn1cc(C(=O)NC(=S)Nc2ccccc2Br)cn1,10µM*,0,7.1µM*,2%,?,1%
O=C(CCl)N1c2ccccc2SCC1c1ccccc1 (stereo not given),14µM*,2,11µM*,7%,1.3µM*,1%
COc1ccc(CNC(=O)C(=O)NCc2ccncc2)cc1,1%,0,1%,-5%,1%,-1%
NC(=S)N/N=C/c1ccc2cccc(OCc3ccccc3)c2n1,?,1,7.1µM*,17%,-10%,.
CN(C)/[N+]([O-])=N/Oc1ccc([N+](=O)[O-])cn1,.,.,.,-1%,2%,.
O=C(CSc1ccc(-c2ccco2)nn1)N1CCCC1,0%,1,1%,2%,45µM*,3%
SMILES,VP16 counter,Coupling enz,RORgamma inh,TrxR1 substrate,TrxR1 inh,GALK inh
CC(C)C[C@H](NC(=O)c1nc[nH]c1C(=O)N(C)Cc1ccccc1)C(=O)OC(C)(C)C,-6%,2,0%,-6%[57.1 µM],10%[57.1 µM],-2%
COc1cccc(C=NCCCN=Cc2cccc(OC)c2O)c1O,-3%,-9,7.9µM*,-1%,-1%,9%
CC(C)C(=O)Nc1ccc(NC(=O)c2cccs2)cn1,10%,-44*,5%,0%,0%,7%
CC(=O)NCCOc1ccc(C(=O)O)cc1,-2%,2,-2%,11%[57.1 µM],-2%[11.4 µM],-1%
S=C(NCc1ccco1)Nc1ccccn1,13µM*,2,1.8µM*,2%,?,-1%
O=C(O)c1cc(-c2ccc3ccccc3c2)nc2ccc(F)cc12,-27%,-8,22µM*,31%,8%,-9%
CCc1cc2c(N3CCN(C(=O)c4ccco4)CC3)ncnc2s1,-7%,-3,?,6%,-4%[57.1 µM],-2%
CC(=O)OC[C@H]1O[C@@H](Oc2cc3ccc(=O)oc3cc2OC(C)=O)[C@H](OC(C)=O)[C@@H](OC(C)=O)[C@@H]1OC(C)=O,.,.,.,467%,-14%,.
COc1cc2c(cc1OC)CN(C(=O)CCNC(=O)c1ccc(Br)cc1)CC2,.,.,.,-7%,-11%,.
COc1ccc(NC(=O)/C(C#N)=C/c2ccc(-c3ccc(Cl)c(C(=O)O)c3)o2)cc1,?,6,11µM*,-11%,-2%,4%
O=C(NC(=S)Nc1cccc([N+](=O)[O-])c1)c1ccco1,13%,-1,-42%,-1%[57.1 µM],-11%[57.1 µM],3%
CCC(=O)NNC(=S)NC(=O)c1ccc(C)cc1,18µM*,-1,3.2µM*,3%[57.1 µM],?,4%
Fc1ccc(-c2csc(NC(=S)Nc3ccccc3)n2)cc1,3.2µM*,-1,0.89µM*,-6%,11%,-7%
CCOC(=O)c1ccc(NC(=O)CCc2nc(-c3ccc(C)cc3)no2)cc1,7.9µM*,-4,?,-1%,20%,-4%
Cn1c(NC(=O)c2ccc(F)cc2)nc2ccccc21,1.3µM*,-5,0.45µM*,5%,17%,0%
COc1ccccc1-c1c(-c2ccc(OCC(=O)NN)cc2O)n[nH]c1C(F)(F)F,11µM*,0,-25%,4%,4%,2%
COc1cccc(/C=N/NC(=O)CNC(=O)/C=C\c2ccccc2)c1O,3.2µM*,.,2.5µM*,3%,29%,-2%
O=C(NC(=S)N1CCN(c2ccc([N+](=O)[O-])cc2)CC1)c1ccccc1F,1µM*,1,0.56µM*,0%,-3%,0%
COC(=O)Cn1c(=NC(=O)CSCC(=O)NC2CCCCC2)sc2cc(OC)ccc21,-9%,0,-10%,17%[57.1 µM],10%[57.1 µM],-2%
